Source: PubChem BioAssay
ELG1 repair inh: inhibitors of ELG1-dependent DNA repair in HEK293T cells; HEK293T ELG1-luciferase reporter, luminescence, 16 h; DNA damage induced by 5-fluorouridine; Potency, µM (highest dose often 46.1 µM), inactives show at the highest dose activity change, negative = inhibition, usual class: inhibitors; hit rate 2.3% among 330,000; AID 504467; further: nearly all actives have a fitted effect of over 55% in size
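DMSO vehicle served as the neutral condition. Each well held 2,000 cells given 5-fluorouridine plus compound; after 16 hr at 37 °C/5% CO2, ONE-Glo was added and luciferase measured 30 min later.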
VP16 counter: inhibits Gal4-VP16 luciferase reporter, ROR gamma counter-screen; Drosophila S2 Gal4-VP16 UAS-luciferase, luminescence, 20 h; Potency, µM (doses to about 53.6 µM), without a hit: at the top dose activity, negative = inhibition, actives largely listed as inhibitors; hit rate 3.5% among 310,000; AID 2546;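 further: Gal4-VP16 expression switched on by copper sulfate through the metallothionein promoter; nearly all actives have a fitted effect of over 50% in size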
12-LOX inh: ALOX12 (human) lipoxygenase inhibition | purified 12hLO, xylenol orange hydroperoxide absorbance | P18054 | hit rate 1.1% among 580,000 | Potency, µM (series often up to 108 µM), inactives show top-dose activity change, negative = inhibition, actives largely listed as inhibitors
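Purified human 12hLO (150 nM final) in 25 mM Hepes, 0.01% Triton X-100, pH 7.0 was preincubated 15 min at room temperature with compound. Then 40 uM arachidonic acid was added, 30 min. Hydroperoxide was read by Fe-XO absorbance ratio 573/405 nm.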
TDP1 cell CPT: DT40-hTDP1 cell growth loss with CPT; chicken DT40 Tdp1-/-;hTDP1 cells + 20 nM CPT, ATP luminescence, 48 h; Potency, µM (top dose mostly 46.2 µM), without a hit: top-dose activity change, negative = growth inhibition, actives largely listed as inhibitors; hit rate 12% among 420,000; AID 686979; further: nearly all actives have a fitted effect of over 55% in size
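Chicken DT40 Tdp1-/- cells complemented with human TDP1, 400 cells/well, exposed to compounds plus 20 nM camptothecin for at least 48 h at 37 C; viability read as ATP content by CellTiter-Glo luminescence.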
RORg inh: ROR gamma (mouse) transcription inhibition. P51450. Drosophila S2 Gal4-RORgamma UAS-luciferase reporter, 20 h. Potency, µM (top dose mostly 53.6 µM), for inactives: at the highest dose activity change, negative = inhibition, hits mostly inhibitors. hit rate 5.4% among 310,000. AID 2551; further: nearly all actives have a fitted effect of over 60% in size
Target sequence (P51450 whole entry, looked up, the tested form may be a part): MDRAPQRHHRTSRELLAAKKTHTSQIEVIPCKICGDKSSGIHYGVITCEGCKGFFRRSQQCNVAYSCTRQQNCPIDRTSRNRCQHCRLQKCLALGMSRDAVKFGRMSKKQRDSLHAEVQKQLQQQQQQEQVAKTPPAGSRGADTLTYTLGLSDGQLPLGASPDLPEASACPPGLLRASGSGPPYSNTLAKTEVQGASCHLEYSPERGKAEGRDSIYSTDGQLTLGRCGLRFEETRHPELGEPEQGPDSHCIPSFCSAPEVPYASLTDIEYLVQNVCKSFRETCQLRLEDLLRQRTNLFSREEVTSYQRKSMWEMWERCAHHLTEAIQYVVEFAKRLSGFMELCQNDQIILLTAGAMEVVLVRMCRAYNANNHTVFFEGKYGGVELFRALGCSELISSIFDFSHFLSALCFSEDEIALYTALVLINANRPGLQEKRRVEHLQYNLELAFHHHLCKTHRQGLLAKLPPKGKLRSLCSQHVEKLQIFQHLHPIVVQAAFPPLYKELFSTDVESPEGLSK
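Compounds are pin-transferred onto Drosophila Schneider cells expressing a copper-inducible Gal4–ROR gamma transactivation domain fusion. After 1 hr, copper sulfate is added to 700 uM final; luciferase is read 20 hr later.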
DT40 TDP1 no CPT: qHTS for Inhibitors of human tyrosyl-DNA phosphodiesterase 1 (TDP1): qHTS in cells in absence of CPT; AID 686978, 2013; DT40 Tdp1-/- hTDP1 cells, no CPT, ATP luminescence, 48 h; Potency, µM (top dose mostly 46.2 µM), inactives show at the top dose activity change, negative = growth inhibition, usual class: inhibitors; hit rate 15% among 420,000; further: nearly all actives have a fitted effect of over 55% in size
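Chicken DT40 Tdp1-/- cells stably complemented with human TDP1 were seeded at 400 cells/well with DMSO in place of 20 nM camptothecin. After compound pinning, cells grew at least 48 hr at 37 °C; viability read by CellTiter-Glo luminescence.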
An asterisk follows results filed as active; ? = inconclusive; · = not tested or not shown. Sampled rows, rich in hits. Any-hit rate of the full collection: about 15%. The call rests on the fitted dose curve; in most records, active means well fitted curve in the direction sought with a large enough effect; inconclusive means small, poorly fitted or top-dose-only effect, or another doubt; inactive means no such curve, though single readings can be large; an effect the other way counts as inactive or inconclusive. On the % scale 0 is the no-effect control and ±100 the full control effect; potency means the concentration at half of the fitted maximal effect.

SMILES | ELG1 repair inh | VP16 counter | 12-LOX inh | TDP1 cell CPT | RORg inh | DT40 TDP1 no CPT
COc1ccc(/C=C(/C#N)c2ccccc2F)c(OC)c1 | · | · | 6.8% | · | · | ·
COc1ccc(Cn2ccc3nc(C)c(C(=O)N4CCN(c5cccc(OC)c5)CC4)cc3c2=O)cc1 | · | · | 7.9% | 14.6µM* | · | ?
Cn1c(-c2ccccc2)cnc1NCc1ccc(F)cc1 | 1.9% | 1.8% | ? | ? | -42.0% | ?
CCOC(=O)C1=C(COC(=O)/C=C/c2ccc(SC)cc2)NC(=O)NC1C (configuration not stated) | 10.3µM* | · | -7.6% | -25.3% | · | ?
CCN(CC)C(=O)CSc1nc(-c2ccccc2)c(-c2ccccc2)o1 | · | · | -2.5% | · | · | ·
COc1cccc(N2CCN(C(=O)c3c(C)oc4ncnc(N5CCOCC5)c34)CC2)c1 | · | · | -17.4% | 2.3% | · | -17.5%
CC(C(=O)NCc1ccccc1F)n1nc(-c2ccccc2)c2ccccc21 (configuration not stated) | · | · | -10.6% | · | · | ·
O=C(CCNS(=O)(=O)c1ccc2c(c1)CCN2C(=O)C1CC1)N1CCN(c2ccc(F)cc2)CC1 | · | · | -0.2% | 3.26µM* | · | 9.2µM*
CCOc1ccc(S(=O)(=O)n2cnc3ccccc32)cc1 | 6.7% | 3.0% | -22.4% | ? | 4.4% | ?
CC(=O)c1cc2c(cc1NS(=O)(=O)c1ccccc1C)OCO2 | -6.5% | 2.3% | -20.0% | · | -10.6% | ·
COc1cccc(CCc2ccccc2C(=O)N2CC[C@](C)(O)[C@H](C)C2)c1 | · | · | 16.5% | · | · | ·
O=C(C[n+]1ccccc1Br)c1ccc(Cl)cc1 | · | · | · | ? | · | 14.1µM*
C=CCn1c(N)c(C(=O)Nc2ccc(C)cc2)sc1=S | ? | -4.7% | 26.2% | -3.0% | -1.4% | 5.3%
Cn1c(O)c(N=NC(=O)c2cccc(S(=O)(=O)N3CCCCC3)c2)c2ccccc21 | 18.4µM* | -13.7% | -15.0% | 16.4µM* | -1.4% | ?
COc1ccc(-c2[nH]ncc2-c2ccc(Cl)cc2)c(O)c1 | · | ? | 52.3% | -24.2% | 8.91µM* | ?
COc1cccc(OCC(=O)c2ccc3c(c2)N(CCCC(=O)NCc2ccccc2)C(=O)CO3)c1 | · | · | 2.5% | · | · | ·
O=C(c1ccc2c(c1)OCO2)C1CCCN(Cc2cccc(C(F)(F)F)c2)C1 (configuration not stated) | -6.9% | 0.7% | -2.6% | ? | -3.8% | 2.4%
N#C/C(=C\c1ccc(-c2ccc(F)cc2F)o1)c1nc2ccccc2[nH]1 | · | · | -17.1% | 23.1µM* | · | 13µM*
ON=C1c2ccccc2-c2ccc(Br)cc21 | · | · | -6.9% | 29.1µM* | · | 23.1µM*
Cc1cccc(N2CCN(c3ccc4cc(S(=O)(=O)N5CCCCC5)ccc4n3)CC2)c1C | ? | 3.1% | -1.8% | 11.6µM* | 2.2% | 11.6µM*
C[C@H](CO)N1C[C@H](C)[C@@H](CN(C)Cc2ccccc2)Oc2c(NC(=O)Cc3ccccc3)cccc2C1=O | ? | · | 12.7% | 14.6µM* | · | 10.3µM*
CNC(=O)C(C)S(=O)(=O)Cc1cc(Cl)c2c(c1)OCO2 (configuration not stated) | · | · | 4.8% | · | · | ·
CCCc1cc(=O)oc2cc(OCC(=O)Nc3ccccn3)ccc12 | ? | -12.8% | 37.1% | -16.0% | -0.6% | ?
O=C(O)c1cc(Cl)c(I)c(Cl)c1 | · | · | 0.6% | · | · | ·
CCC1NC(=O)c2cc3ccccc3cc2-n2c1nc1ccc(F)cc1c2=O (configuration not stated) | · | · | ? | ? | · | 23.1µM*
SMILES | ELG1 repair inh | VP16 counter | 12-LOX inh | TDP1 cell CPT | RORg inh | DT40 TDP1 no CPT
Cc1ccc(/C=N/NC(=O)Cc2cccs2)o1 | 35.0% | 35.5µM* | -14.8% | -4.6% | ? | -41.7%
S=C(NCCc1ccccc1)N1CCN(Cc2ccc(Cl)c(Cl)c2)CC1 | 0.7% | -21.6% | 1.3% | 18.4µM* | ? | ?
CCc1cc2c(NCCC(=O)O)nc(C)nc2s1 | -0.7% | 13.3% | -1.4% | -3.6% | -19.5% | -10.8%
CC(C)(C)c1ccc(C(=O)NNC(=S)NCc2ccco2)cc1 | 15.3% | -24.8% | 113.8% | ? | 10µM* | 23.1µM*
CCC/C=C/c1ccc(CN2C(C(C)C)C(=O)N(Cc3cn(CCC4OCCO4)nn3)CCS2(=O)=O)cc1 (configuration not stated) | · | · | ? | ? | · | 13µM*
CCCCC(NC(=O)C(c1ccccc1)C1CCCC1)c1ccccc1 (configuration not stated) | · | · | 7.8% | · | · | ·
CCOc1cccc(/C=C/c2ccc3cccc(O)c3n2)c1OC | ? | 12.6µM* | ? | 20.6µM* | 2.82µM* | 18.4µM*
CCCCn1nc(C(=O)N2CCN(c3ccccc3)CC2)c2ccccc2c1=O | · | · | -1.6% | · | · | ·
CCCCCCCCCn1ccc(=N)cc1 | 0.411µM* | 1.58µM* | 79.5% | 0.231µM* | ? | 0.146µM*
COc1ccc2c(CNCCc3cccs3)c(C(=O)O)n(Cc3ccc(F)cc3Cl)c2c1 | · | · | -20.6% | 8.2µM* | · | 6.51µM*
CCN(CC)S(=O)(=O)c1cccc(-c2nnc(SCCOc3ccccc3)o2)c1 | ? | 0.9% | 0.0% | 16.4µM* | 28.4% | 20.6µM*
Cc1cc(NC(=O)C2CCN(S(=O)(=O)c3ccc(Br)s3)CC2)ccc1Br | · | · | -27.3% | ? | · | 16.4µM*
Cc1ccc2cc(C(=O)NCC3CCS(=O)(=O)C3)[nH]c2c1 (configuration not stated) | · | · | 11.8% | · | · | ·
N#CC1(NC(=O)Cn2ncc(Cl)c(Cl)c2=O)CCCCC1 | 5.8µM* | · | 13.5% | 13µM* | · | 7.31µM*
COCCNc1nc(NCCCN(C)C)c2sccc2n1 | · | · | -4.3% | -12.2% | · | -13.4%
Cc1ccc(F)cc1NC(=O)Cc1nc(-c2cccs2)oc1C | · | · | 7.9% | · | · | ·
CC(=O)c1ccc(N2CCN(C(=O)c3noc4c3CCc3sccc3-4)CC2)cc1 | · | · | -14.0% | · | · | ·
CCN(CC)Cc1c(NC(=O)c2ccc(OC)cc2)sc2c1CCCC2 | · | · | -13.5% | 18.4µM* | · | ?
O=C(Nc1ncn[nH]1)c1cccc(S(=O)(=O)N2CCCCC2)c1 | · | · | -4.8% | · | · | ·
O=C(CCCn1c(=O)c2ccccc2n(CC(=O)NCc2ccco2)c1=O)NCc1ccco1 | -1.0% | 2.4% | 4.6% | -3.6% | 30.3% | ?
CSc1ccccc1C(=O)N1CC(C)CC(C)C1 (configuration not stated) | · | · | 35.9% | · | · | ·
COc1cccc(C(=O)NCCNC(=O)c2ccco2)c1 | 6.8% | 1.8% | 15.5% | -14.8% | 2.9% | -5.6%
CCCCc1nnc(NC(=O)CCS(=O)(=O)c2ccc(Cl)cc2)s1 | -7.4% | · | 0.0% | 6.51µM* | · | 7.31µM*
